G9a inh: G9a (human) methyltransferase inhibition; G9a H3K9 monomethylation, AlphaScreen, 2 h; Potency, µM (series often up to 102 µM), most hits filed as inhibitors; 8.8% of 350,000 active; AID 504332; further: nearly all actives have a fitted effect of over 75% in size
Target sequence (Q96KQ7 913-1193 limits assumed): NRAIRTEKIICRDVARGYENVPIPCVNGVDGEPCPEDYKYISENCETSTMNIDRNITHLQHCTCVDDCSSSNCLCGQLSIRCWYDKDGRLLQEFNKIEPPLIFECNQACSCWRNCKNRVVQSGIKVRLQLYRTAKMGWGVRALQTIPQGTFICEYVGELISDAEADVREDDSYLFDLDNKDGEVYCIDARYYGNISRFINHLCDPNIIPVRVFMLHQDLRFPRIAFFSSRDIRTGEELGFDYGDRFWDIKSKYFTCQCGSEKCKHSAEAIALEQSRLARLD
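G9a (20 nM) was preincubated 15 min with compound, then reacted 2 h at room temperature with 500 nM biotin-H3K9 peptide and 20 µM SAM. Monomethyl-H3K9 detected by AlphaScreen using anti-H3K9me1 antibody.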
JMJD2A Tudor inh: JMJD2A Tudor domain (human) inhibition | O75164 | AlphaScreen JMJD2A-Tudor / H3K4me3 peptide binding | Potency, µM (doses to about 114 µM), actives largely listed as inhibitors | 4.4% of 390,000 active | AID 504339; further: nearly all actives have a fitted effect of over 50% in size
HP1b chromo inh: HP1-beta chromodomain-methylated histone interaction inhibition; AlphaScreen HP1-beta / biotin-H3K9me3 peptide binding; Potency, µM (doses to about 114 µM), actives largely listed as inhibitors; 0.56% of 390,000 active; further: nearly all actives have a fitted effect of over 70% in size
Target sequence (P83916 whole entry, looked up): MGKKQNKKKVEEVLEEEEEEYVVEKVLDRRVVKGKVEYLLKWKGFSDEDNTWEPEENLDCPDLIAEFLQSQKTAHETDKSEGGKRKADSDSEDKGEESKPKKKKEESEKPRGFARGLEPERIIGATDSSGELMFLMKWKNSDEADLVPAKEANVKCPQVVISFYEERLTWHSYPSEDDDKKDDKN
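Compound inhibition of the preformed complex between 50 nM HP1-beta and 50 nM biotinylated H3K9me3 peptide was read by AlphaScreen. Buffer was PBS pH 7.4 with 0.01% Tween-20. Incubations ran 30 min at room temperature, with 10 ug/mL donor/acceptor beads.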
L3MBTL1 inh: blocks human L3MBTL1; Potency, µM (highest dose often 57.1 µM), most hits filed as inhibitors; AlphaScreen L3MBTL1–H3K9me1 peptide binding; 0.66% of 230,000 active; further: nearly all actives have a fitted effect of over 60% in size
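First, the protein-peptide complex forms for 30 min at room temperature (L3MBTL1 50 nM, biotinylated H3K9me1 peptide 75 nM). Next, compounds are pin-transferred and incubated 30 min. Finally, AlphaScreen beads are added and read after 30 min.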
BAZ2B block: inhibitors of human BAZ2B bromodomain; Q9UIF8; AlphaScreen BAZ2B-H3K14Ac peptide displacement; Potency, µM (series often up to 114 µM), hits mostly inhibitors; 4.4% of 360,000 active; AID 504333; further: nearly all actives have a fitted effect of over 60% in size
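Protein-peptide AlphaScreen: BAZ2B 50 nM, b-H3K14Ac 50 nM, 1x PBS pH 7.4 + 0.01% Tween-20. Preincubation 30 min RT; cpd 30 min RT (top 110 uM); beads 20 min RT, light-protected.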
Sfp PPTase inh: blocks B. subtilis Sfp PPTase activity | Potency, µM, actives largely listed as inhibitors | AID 1490 | 3.5% of 310,000 active | Q9F4F7 | Biochemical Sfp PPTase activity, qHTS;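 further: the enzyme is Sfp with the accession as filed and its product quenches rhodamine fluorescence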
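Reaction rates are the 30-min fluorescence difference (ex 525, em 598 nm) in wells containing 15 nM Sfp, 5 uM rhodamine-CoA and 12.5 uM BHQ-2-YbbR at pH 7.6 with 10 mM MgCl2.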
A number is an active result; 0 = inactive; ? = inconclusive; - = no result shown; [ ] = dose if it differs, or a comment. Most compounds without a hit are left out; they make up all but 12% or so of the library. The call rests on the fitted dose curve; in most records, active means well fitted curve in the direction sought with a large enough effect; inconclusive means small, poorly fitted or top-dose-only effect, or another doubt; inactive means no such curve, though single readings can be large; an effect the other way counts as inactive or inconclusive.

SMILES | G9a inh | JMJD2A Tudor inh | HP1b chromo inh | L3MBTL1 inh | BAZ2B block | Sfp PPTase inh
O=C(O)CSc1ccc2nnc(-c3cccnc3)n2n1 | ? | 0 | 0 | - | 0 | 0
Cc1cccc(OCCSc2nnc(-c3cccs3)o2)c1 | 0 | 0 | 0 | - | 0 | -
COc1ccc(C2C(C#N)=C(N)OC3=C2C(=O)CC(C)(C)C3)cc1OC (stereo unspecified) | 0 | 0 | 0 | 0 | 0 | 0
COc1cc(NCCC(=O)c2cccs2)c(OC)cc1Cl | 7.94µM | 39.8µM | 56.2µM | ? | 39.8µM | 0
CC(=O)Nc1ccc(S(=O)(=O)N2CCN(CC3CC4C=CC3C4)CC2)cc1 (stereo unspecified) | 28µM | 6.3µM | ? | 0 | 35µM | ?
O=C(Nc1c(C(=O)Nc2ccccc2F)oc2ccccc12)c1cc2ccccc2o1 | 0 | 0 | 0 | - | 0 | -
Cc1oc(-c2ccccc2)nc1CNS(=O)(=O)c1ccc(Cl)cc1 | 0 | 0 | 0 | - | 0 | -
Cc1cccc(/C=N/n2c(C)nnc2C)c1 | ? | 0 | 0 | 0 | 0 | 0
CCOC(=O)C(=CNNc1c(C)csc1C(=O)OC)C(=O)OCC | 8.9µM | 0 | 0 | 0 | 0 | 0
CCOC(=O)c1ccc(NC(=O)C2CCN(C(=O)c3ccc(OC)c(OC)c3)CC2)cc1 | 0 | 0 | 0 | 0 | 0 | 0
CCOc1cc(C(=O)OC(C(=O)NC(=O)NC)c2ccccc2)ccc1OCC(=O)N1CCOCC1 (stereo unspecified) | - | 0 | 0 | 0 | - | -
O=C(NCc1ccccc1Cl)c1cc2ccccc2o1 | 0 | 0 | 0 | - | 0 | -
O=C(NC(=S)NNC(=O)[C@H]1C[C@@H]1c1ccccc1)c1cccc(F)c1 | 16µM | 0 | 0 | 0 | 0 | 32µM
CC(C)C[C@@H](CN)NC(=O)c1nc[nH]c1C(=O)N[C@@H](C)C(=O)CNC[C@H](C)NC(=O)c1nc[nH]c1C(=O)N[C@@H](CC(=O)O)C(=O)O | - | 56µM | 0 | - | - | -
CCN1C(=O)C2CCCCN2c2ccc(C(=O)NCCOC)cc21 (stereo unspecified) | 79.4µM | 0 | 0 | - | 0 | 0
COCCNC(=O)c1ccc2c(=O)n(CCCN3CCCC3=O)c(=S)[nH]c2c1 | ? | ? | 0 | - | ? | 50.1µM
O=C(CSCC(=O)N1CCOCC1)Nc1ccccc1 | 44.7µM | 0 | 0 | 0 | 0 | 0
Cn1c(SCC(=O)N2CCCC2=O)nc2ccccc2c1=O | - | 0 | 0 | 0 | - | -
CN(C)CCOc1ccc(-c2c(-c3ccsc3)sc3ccccc23)cc1 | - | 50.1µM | 0 | 0 | - | -
CSc1nc2ccc(NC(=O)c3ccccn3)cc2s1 | ? | 28µM | 0 | - | 0 | 0
Cc1cccc[n+]1CC(=O)c1ccc(NC(=O)c2ccccc2)cc1 | - | 0 | 0 | 0 | 0 | 0
COc1ccc2c(c1)c(=O)oc1cc(OCC(=O)N3CCC(C)CC3)ccc12 | 8.9µM | 50µM | 0 | ? | ? | 0
Cc1ccc(C2NC(=O)c3c(sc(C)c3C)N2)c(O)c1 (stereo unspecified) | 31.6µM | 0 | 0 | - | 0 | 50.1µM
COc1ccc(C(=O)OCC(=O)NC(Cc2ccccc2)C(C)=O)cc1S(=O)(=O)N1CCCC1 (stereo unspecified) | 56µM | 0 | 0 | 0 | 0 | -
Cc1ccc(-n2nnnc2CNC(=O)c2ccc3c(c2)OCO3)cc1C | 0 | 0 | 0 | - | 0 | 0
SMILES | G9a inh | JMJD2A Tudor inh | HP1b chromo inh | L3MBTL1 inh | BAZ2B block | Sfp PPTase inh
CC(=O)/C(=N/Nc1cccc(C)c1)N1CCOCC1 | 0.63µM | 89µM | 0 | - | ? | 0
CC1CCN(Cc2c(C(=O)N/N=C/c3ccc(OC(C)C)cc3)nnn2-c2nonc2N)CC1 | 0 | 0 | 0 | - | 0 | 0
Nc1ncnc(Sc2ncccn2)c1[N+](=O)[O-] | ? | 0 | 0 | 0[11.4 µM] | 79µM | 35µM
O=C(O)/C=C\C(=O)Nc1ccccc1C(=O)N1CCN(c2ccc(Cl)cc2)CC1 | 0[2.33 µM] | ? | 0 | - | 0 | 0
CC(=O)NC(c1ccc(C(C)C)cc1)c1ccc2cccnc2c1O (stereo unspecified) | 0 | 56µM | 0 | 0 | ? | 0
C/C(N)=C(/C#N)C(=O)COC(=O)C1CCN(S(=O)(=O)c2cccs2)CC1 | - | 0 | 0 | 0 | - | -
